According to PubChem BioAssay AID720597 (Broad Institute, 2013):
Results with a measured potency or affinity are listed apart.

molecular target: NAD-dependent protein deacylase sirtuin-5, mitochondrial (Homo sapiens) (UniProt Q9NXA8); assay: blockers of sirtuin-5 peptide desuccinylation – biochemical, fluorescence imaging, cherry-pick, set 6, dose response (AID 720597); conditions: Purified SirT5, succinyl-peptide-AMC/trypsin fluorescence; series mostly up to 15 µM; activity change, negative = inhibition: at the top concentration;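 further: lower AMC signal can also come from blocking the trypsin step; 0% = median of neutral control wells and -100% = median of positive control wells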
Sequence (Q9NXA8 whole entry, looked up): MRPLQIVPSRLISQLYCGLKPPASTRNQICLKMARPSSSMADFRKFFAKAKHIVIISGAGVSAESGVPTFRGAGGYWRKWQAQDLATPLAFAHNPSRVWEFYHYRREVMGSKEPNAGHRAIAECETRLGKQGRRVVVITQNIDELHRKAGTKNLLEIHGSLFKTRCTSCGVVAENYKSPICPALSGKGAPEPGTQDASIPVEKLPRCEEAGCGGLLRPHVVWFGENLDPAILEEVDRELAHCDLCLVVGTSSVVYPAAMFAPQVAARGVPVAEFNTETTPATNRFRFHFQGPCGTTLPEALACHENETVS

Activity change, negative = inhibition, inactive:
C/C=C/c1ccc([C@@H]2[C@@H](CO)N(C(C)=O)[C@H]2CN(C(=O)COC)C(C)C)cc1 -12.2%
O=C(C[C@H]1CC[C@H]2[C@@H](COC[C@@H](O)CN2C(=O)c2ccncc2)O1)Nc1ccc(-c2ccccc2)cc1 -9.41%
CCCC#Cc1ccc2c(c1)O[C@@H](CN(C)CC1CCOCC1)[C@H](C)CN([C@H](C)CO)S2(=O)=O -17.3%
O=C(CCN1CCCCC1)N[C@@H]1CC[C@@H](CC(=O)N2CCC(Cc3ccccc3)CC2)O[C@H]1CO 0.115%
CCC(=O)N1C[C@H]2[C@@H](c3ccccc31)[C@@H](CO)N2Cc1cc(F)ccc1F 9%
COCC(=O)N1C[C@@H](C)[C@@H](OC)CN(C)C(=O)c2cc(NC(=O)c3cc(C)on3)ccc2OC[C@H]1C -15.1%
C[C@H]1CN([C@@H](C)CO)C(=O)c2cc(NC(=O)Cn3cnnn3)ccc2O[C@@H]1CN(C)S(=O)(=O)c1ccc(F)cc1 -11.5%
O=C(Nc1ccccc1F)N1C[C@@H]2N[C@H](C1)C2c1ccc(/C=C/c2ccccc2)cc1 (stereo partly drawn) -14.4%
C[C@H]1CCCCO[C@H](CN(C)S(=O)(=O)c2ccc(Cl)cc2)[C@@H](C)CN([C@@H](C)CO)C(=O)c2cc(NS(=O)(=O)c3ccc(F)cc3)ccc2O1 -3.99%
COc1ccc(S(=O)(=O)N(C)C[C@H]2OCCCC[C@H](C)Oc3ccc(NS(=O)(=O)c4ccc(F)cc4)cc3C(=O)N([C@@H](C)CO)C[C@@H]2C)cc1 -23.8%
C[C@@H]1CN([C@H](C)CO)C(=O)c2cc(NS(=O)(=O)c3ccc(Cl)cc3)ccc2O[C@@H]1CN(C)Cc1ccc(-c2ccccc2)cc1 -4.51%
CC(C)NC(=O)N[C@H]1CC[C@H](CCNC(=O)C2CCCC2)O[C@@H]1CO 3.67%
O=C(Nc1cc(F)ccc1F)N1CC(=O)N2[C@H](C1)[C@@H](c1ccc(C#CC3CCCCC3)cc1)[C@@H]2CO 8.23% [at 3.8 µM]
COc1ccc(S(=O)(=O)N(C)C[C@@H]2OCCCC[C@H](C)Oc3ccc(NS(=O)(=O)c4ccc(C)cc4)cc3C(=O)N([C@H](C)CO)C[C@H]2C)cc1 -12.7%
C[C@@H]1CCCCO[C@@H](CN(C)C(=O)Nc2ccc(C(F)(F)F)cc2)[C@H](C)CN([C@@H](C)CO)C(=O)c2cc(NS(=O)(=O)c3ccc(Cl)cc3)ccc2O1 11.3%
COCCOC(=O)N1C(=O)[C@@]2(c3cc(C#CCCO)ccc31)[C@H](c1ccccc1OCCO)N1[C@H](c3ccccc3)[C@H](c3ccccc3)OC(=O)[C@H]1[C@@H]2C(=O)N1CCN(c2ncccn2)CC1 -16.8%
Cc1noc(C)c1S(=O)(=O)Nc1ccc2c(c1)C(=O)N([C@@H](C)CO)C[C@H](C)[C@@H](CN(C)Cc1ccc(C(F)(F)F)cc1)OCCCC[C@@H](C)O2 -32.6% [at 16 µM]
C[C@@H]1CN([C@@H](C)CO)C(=O)c2cc(NC(=O)Nc3cccc4ccccc34)ccc2O[C@@H](C)CCCCO[C@@H]1CN(C)S(=O)(=O)c1ccc(Cl)cc1 7.77%
C[C@H](CO)N1C[C@H](C)[C@@H](CN(C)S(=O)(=O)c2cccc(F)c2)Oc2ncc(C#CC3CCCCC3)cc2C1=O 6.48%
Cc1ccc(S(=O)(=O)N(C)C[C@@H]2OCCCC[C@H](C)Oc3ccc(NS(=O)(=O)c4ccc(F)cc4)cc3C(=O)N([C@H](C)CO)C[C@H]2C)cc1 -26.5%
O=S(=O)(c1ccc(F)cc1)N1CCCCN2[C@H](CO)[C@H](c3ccc(C#CC4CCCC4)cc3)[C@H]2C1 10%
CN(C)c1ccc2c(c1)[C@@H]1C[C@@H](CC(=O)NCc3ccccc3)O[C@H](CO)[C@@H]1O2 -3.65%
COc1ccc(S(=O)(=O)N(C)C[C@@H]2OCCCC[C@H](C)Oc3ccc(NS(=O)(=O)c4ccc(F)cc4)cc3C(=O)N([C@H](C)CO)C[C@H]2C)cc1 13.5%
C[C@@H]1CN([C@@H](C)CO)C(=O)c2cc(C#CCN(C)C)cnc2O[C@@H]1CN(C)Cc1ccncc1 -5.47%
O=S(=O)(c1ccccc1)N1CCCCN2[C@H](C1)[C@H](c1ccc(C#CC3CCCC3)cc1)[C@@H]2CO -17.2%
COc1ccc(S(=O)(=O)N2CCCCN3[C@H](CO)[C@H](c4ccc(C#CC(C)C)cc4)[C@H]3C2)cc1 -7.12%
O=C(C[C@@H]1CC[C@@H](NS(=O)(=O)c2ccc(F)cc2)[C@@H](CO)O1)N1CCC(Cc2ccccc2)CC1 -27.4%
C[C@H]1CN([C@@H](C)CO)C(=O)c2c(c3ccccc3n2C)-c2ccccc2CO[C@H]1CN(C)Cc1cccc2c1OCCCO2 0.028%
